Data reported in publication PMC5836133, “The intracellular immune receptor Rx1 regulates the DNA-binding activity of a Golden2-like transcription factor”.
Over roughly 16,000 sequences, “e-score” has its median near -0.044; the highest 2% begin near 0.38. Shown is part of a subset that was picked to be rich in the highest values.

Biological target: T1, GST-NbGlk1(82-244) (Nicotiana benthamiana)
T1 chain: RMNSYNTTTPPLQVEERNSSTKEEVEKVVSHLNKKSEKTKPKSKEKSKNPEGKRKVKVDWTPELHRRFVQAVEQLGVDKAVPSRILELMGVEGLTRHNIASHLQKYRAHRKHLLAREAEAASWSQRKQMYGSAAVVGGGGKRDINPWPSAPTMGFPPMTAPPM
Experiment: protein-binding microarray; NbGlk1 is a Golden2-like transcription factor of Nicotiana benthamiana; high values mean tight binding
Conditions: protein: recombinant; tags: GST (pTH6838); dsDNA, one strand shown

Point of comparison: ATGGTATC, binding signal 0.2 ± 0.0619 E-score. Against it:
- AGCAATCG — higher, 0.308 ± 0.0291 E-score
- AGAATTCT — within error, 0.299 ± 0.0757 E-score
- AGTAATCC — higher, 0.369 ± 0.00994 E-score
- AGAAATCC — higher, 0.464 ± 0.00886 E-score
- AGCAATCA — higher, 0.321 ± 0.00992 E-score
- ACAAATCA — within error, 0.262 ± 0.0406 E-score
- ATAAATCA — within error, 0.239 ± 0.0998 E-score
- ATCTTAAA — within error, 0.272 ± 0.0208 E-score
- AAGATCCA — within error, 0.24 ± 0.0941 E-score
- ATGTAGTA — within error, 0.223 ± 0.0748 E-score
- ATTTCACA — within error, 0.304 ± 0.0596 E-score
- ATTCTGCG — within error, 0.217 ± 0.0166 E-score
- AATCTGCG — higher, 0.444 ± 0.00526 E-score
- AATCAGCA — higher, 0.322 ± 0.0337 E-score
- AATCTGCA — higher, 0.414 ± 0.00858 E-score
- ATTCTGCA — within error, 0.266 ± 0.0788 E-score
- AATCTGCC — within error, 0.34 ± 0.133 E-score
- ATCCGGGG — higher, 0.279 ± 0.0126 E-score
- ATCCGCAA — higher, 0.325 ± 0.0306 E-score
- ATCTCACC — higher, 0.317 ± 0.00666 E-score
- ATTACGAC — higher, 0.351 ± 0.0302 E-score
- AGTATCGG — within error, 0.202 ± 0.042 E-score
- ATATAACA — within error, 0.214 ± 0.0677 E-score
- ATCCGCAC — within error, 0.284 ± 0.0333 E-score
- ACGATCCT — within error, 0.272 ± 0.0244 E-score
- ACATAATC — higher, 0.327 ± 0.0217 E-score
- AGGTAAAT — within error, 0.205 ± 0.0739 E-score
- ACGTAATA — higher, 0.285 ± 0.0122 E-score
- ATGTAATC — higher, 0.462 ± 0.0104 E-score
- AAGTAATC — higher, 0.337 ± 0.0373 E-score
- ATCTAATC — within error, 0.331 ± 0.07 E-score
- ACGTAATC — higher, 0.4759 ± 0.00151 E-score
- ATATAATC — higher, 0.297 ± 0.00596 E-score
- AGGTAATC — higher, 0.416 ± 0.00105 E-score
- ATCTTTTC — within error, 0.289 ± 0.0307 E-score
- AAATCGAA — higher, 0.329 ± 0.0505 E-score
- ATCTCGGA — higher, 0.36 ± 0.00407 E-score
- ATACTGTA — within error, 0.274 ± 0.0926 E-score
- ATTTCCAA — higher, 0.36 ± 0.0335 E-score
- ATTTTGCG — higher, 0.293 ± 0.0239 E-score
- AGGCGGAT — within error, 0.206 ± 0.0564 E-score
- ATTTCATA — higher, 0.353 ± 0.0105 E-score
- ATCGCGAG — higher, 0.33 ± 0.00694 E-score
- ATCGCAAT — higher, 0.397 ± 0.0277 E-score
- ATCGCAAA — within error, 0.234 ± 0.0734 E-score
- ATCGCGAT — higher, 0.4239 ± 0.000981 E-score
- ATCGCGAA — higher, 0.323 ± 0.0256 E-score
- AACGCAAT — higher, 0.344 ± 0.0179 E-score
- ATTTTTAC — higher, 0.313 ± 0.0485 E-score
- ACATATCG — within error, 0.226 ± 0.0607 E-score
- AGATCCCT — higher, 0.298 ± 0.00953 E-score
- ATGGCAAT — within error, 0.237 ± 0.0667 E-score
- ATCTAGTA — within error, 0.316 ± 0.0615 E-score
- ACGTGGAT — within error, 0.283 ± 0.0431 E-score
- ATTTTTAA — within error, 0.221 ± 0.0275 E-score
- ACGCGATA — within error, 0.252 ± 0.00347 E-score
- AAGCGATC — within error, 0.294 ± 0.0444 E-score
- ACGCGATC — higher, 0.437 ± 0.0114 E-score
- ATCTTGTG — within error, 0.318 ± 0.0738 E-score
- AATATCTG — higher, 0.423 ± 0.0344 E-score
- AGTATCTA — higher, 0.305 ± 0.0244 E-score
- AATATATC — higher, 0.311 ± 0.00568 E-score
- AGTATCTC — within error, 0.235 ± 0.067 E-score
- AATATCTC — higher, 0.391 ± 0.0345 E-score
- AATATCGG — higher, 0.371 ± 0.0225 E-score
- AATATCTA — higher, 0.402 ± 0.018 E-score
- AATATCAA — higher, 0.322 ± 0.0489 E-score
- AGTATCTG — higher, 0.339 ± 0.041 E-score
- ATTTAAAG — within error, 0.222 ± 0.0214 E-score
- AACGTATA — within error, 0.225 ± 0.0359 E-score
- ATTCGCAG — within error, 0.292 ± 0.0538 E-score
- CACAATCA — within error, 0.27 ± 0.109 E-score
- AAGGGATT — higher, 0.3179 ± 0.00237 E-score
- ATTTCGCA — within error, 0.279 ± 0.0966 E-score
- AATCAGTG — within error, 0.266 ± 0.0198 E-score
- AATCAGAG — within error, 0.229 ± 0.0948 E-score
- AATCTGTG — higher, 0.411 ± 0.0099 E-score
- ATCCTGTG — within error, 0.205 ± 0.0418 E-score
- ATTCTGTG — within error, 0.25 ± 0.0953 E-score
- AATCTGAG — higher, 0.415 ± 0.0436 E-score
- AAGCAAAT — within error, 0.207 ± 0.0438 E-score
- AACGAAAT — higher, 0.344 ± 0.0502 E-score
- ATCAGAAG — within error, 0.24 ± 0.0447 E-score
- AATATCAC — higher, 0.34 ± 0.00742 E-score
- ATTCGATC — within error, 0.207 ± 0.00438 E-score
